Test results reported in PubChem BioAssay (NCI).
Compounds without any hit were thinned out: in the full panel of roughly 83,000, 20% have a hit.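 Cells were grown in 96-well plates and exposed to the test compound at a single concentration for 48 hours; results are reported as percent growth, with values below 10 considered active.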 Calls of active or inactive are those of the source.

Legend:
Experiment in all cases: NCI-60 one-dose screen, 48 h (100 = growth as untreated, 0 = no growth, -100 = all killed)
DU-145 prostate = settings: 10 µM unless noted
K-562 leukemia = settings: 10 µM unless noted
MALME-3M melanoma = settings: 10 µM unless noted
MDA-MB-231 breast = settings: 10 µM unless noted
RXF 393 renal = settings: 10 µM unless noted
SF-268 CNS = settings: 10 µM unless noted
SF-295 CNS = settings: 10 µM unless noted
SF-539 CNS = settings: 10 µM unless noted
UACC-257 melanoma = settings: 10 µM unless noted
M14 melanoma = settings: 10 µM unless noted
HCT-15 colon = settings: 10 µM unless noted
HT29 colon = settings: 10 µM unless noted
SNB-75 CNS = settings: 10 µM unless noted
U251 CNS = settings: 10 µM unless noted
PC-3 prostate = settings: 10 µM unless noted
SK-MEL-5 melanoma = settings: 10 µM unless noted
UACC-62 melanoma = settings: 10 µM unless noted
LOX IMVI melanoma = settings: 10 µM
SK-MEL-28 melanoma = settings: 10 µM unless noted

Measured: growth

COc1ccc(C(SCCNCc2cc(N(C)C)ccn2)(c2ccccc2)c2ccccc2)cc1
inactive: SF-268 CNS 22.1%
active: DU-145 prostate 7.05% | K-562 leukemia -28.5% | MALME-3M melanoma -91.4% | MDA-MB-231 breast -33.4% | RXF 393 renal -21.4% | SF-295 CNS -58.8% | SF-539 CNS -93% | UACC-257 melanoma -20.9% | M14 melanoma -46.3% | HCT-15 colon -19.5% | HT29 colon -60.2% | SNB-75 CNS -0.256% | U251 CNS -33.9% | PC-3 prostate 2.15% | SK-MEL-5 melanoma -100% | UACC-62 melanoma -3.86% | LOX IMVI melanoma -98.9% | SK-MEL-28 melanoma -65.3%

CCCCCCCCc1ccc(C(=O)Nc2ccc(C)cc2C(=O)O)cc1C
inactive: DU-145 prostate 105% | K-562 leukemia 71.2% | MALME-3M melanoma 96.5% | MDA-MB-231 breast 98.1% | RXF 393 renal 109% | SF-268 CNS 99.9% | SF-295 CNS 73.6% | SF-539 CNS 99.1% | UACC-257 melanoma 95% | M14 melanoma 99.9% | HCT-15 colon 94% | HT29 colon 108% | SNB-75 CNS 92.4% | U251 CNS 88.1% | PC-3 prostate 84.2% | SK-MEL-5 melanoma 94.3% | LOX IMVI melanoma 101% | SK-MEL-28 melanoma 109%

COc1ccc(C2CC(c3ccc(S(=O)(=O)NCCNc4nc(Nc5ccc(F)cc5)nc(N(C)C)n4)cc3)=Nc3c(N)nc(N)nc3N2)cc1 (stereo not given)
inactive: DU-145 prostate 102% | K-562 leukemia 35.6% | MALME-3M melanoma 106% | MDA-MB-231 breast 64.2% | RXF 393 renal 53.3% | SF-268 CNS 73.8% | SF-295 CNS 94.8% | SF-539 CNS 75.4% | UACC-257 melanoma 100% | M14 melanoma 81.9% | HCT-15 colon 82.7% | HT29 colon 63.4% | SNB-75 CNS 92.7% | U251 CNS 64.5% | PC-3 prostate 53.7% | SK-MEL-5 melanoma 71.7% | UACC-62 melanoma 81.6% | LOX IMVI melanoma 65.1% | SK-MEL-28 melanoma 85.5%

O=C(N=Nc1c(O)[nH]c2ccc(Cl)cc12)c1ccc2nc(-c3ccccc3)[nH]c2c1
active: MALME-3M melanoma 8.71% | MDA-MB-231 breast -33.1% | U251 CNS -71.3%
inactive: DU-145 prostate 10.9% | K-562 leukemia 29.3% | RXF 393 renal 59.1% | SF-268 CNS 21.8% | SF-295 CNS 63.6% | SF-539 CNS 34% | UACC-257 melanoma 109% | M14 melanoma 68.6% | HCT-15 colon 95.4% | HT29 colon 57.4% | SNB-75 CNS 91.7% | PC-3 prostate 51.1% | SK-MEL-5 melanoma 94.3% | UACC-62 melanoma 21.7% | SK-MEL-28 melanoma 44.3%

CC(C)CSc1nc(NCCc2c[nH]c3ccccc23)c(C#N)c(-c2ccc(Cl)cc2)n1
inactive: DU-145 prostate 67.1% | K-562 leukemia 13.6% | MALME-3M melanoma 81.9% | MDA-MB-231 breast 48.2% | RXF 393 renal 31% | SF-268 CNS 55% | SF-295 CNS 66.4% | SF-539 CNS 60.9% | UACC-257 melanoma 85.8% | M14 melanoma 67.6% | HCT-15 colon 29.8% | HT29 colon 15.1% | SNB-75 CNS 77.3% | U251 CNS 23.8% | PC-3 prostate 23.1% | SK-MEL-5 melanoma 30% | UACC-62 melanoma 74.1% | LOX IMVI melanoma 22.5% | SK-MEL-28 melanoma 72.1%

CN(C)c1ccnc(CNCCSC2(c3ccccc3)c3ccccc3C=Cc3ccccc32)c1
active: DU-145 prostate -26.1% | K-562 leukemia -27.1% | MALME-3M melanoma -93.4% | MDA-MB-231 breast -49.5% | RXF 393 renal -36.6% | SF-268 CNS -30.7% | SF-295 CNS -70.5% | SF-539 CNS -96.5% | UACC-257 melanoma -66.3% | M14 melanoma -80.8% | HCT-15 colon -36.9% | HT29 colon -46.4% | SNB-75 CNS -10.9% | U251 CNS -77.1% | PC-3 prostate -23.3% | SK-MEL-5 melanoma -99.4% | UACC-62 melanoma -32.2% | SK-MEL-28 melanoma -64.6%

C=C1CCC2C3(C)COC(c4ccc(F)cc4)OC3CCC2(C)C1C/C=C1/C(=O)OCC1O (stereo not given)
inactive: K-562 leukemia 11.9% | SF-268 CNS 39.7%
active: DU-145 prostate -41.4% | MALME-3M melanoma -71.9% | MDA-MB-231 breast -45.2% | RXF 393 renal -69.7% | SF-295 CNS -8.06% | SF-539 CNS -85.5% | UACC-257 melanoma -62.6% | M14 melanoma -68.1% | HCT-15 colon -42.3% | HT29 colon -4.77% | SNB-75 CNS -21.6% | U251 CNS -94.4% | PC-3 prostate -43.6% | SK-MEL-5 melanoma -90.3% | UACC-62 melanoma -8.34% | SK-MEL-28 melanoma -70.3%

Cc1ccc(C(=O)CSc2nc3ccc(F)cc3c(=O)n2-c2ccc(Cl)cc2)cc1
active: RXF 393 renal -10.6% | SF-295 CNS 4.69% | SF-539 CNS 2.03% | SNB-75 CNS -19.4%
inactive: DU-145 prostate 50.4% | K-562 leukemia 88.8% | MALME-3M melanoma 39.6% | MDA-MB-231 breast 13.7% | SF-268 CNS 28.9% | UACC-257 melanoma 70.4% | M14 melanoma 56.5% | HCT-15 colon 59.2% | HT29 colon 49.9% | U251 CNS 19.6% | PC-3 prostate 25.9% | SK-MEL-5 melanoma 68.1% | UACC-62 melanoma 71.4% | SK-MEL-28 melanoma 77.2%

COc1ccc2[nH]cc(-c3nc(N)nnc3-c3cn(C)c4ncccc34)c2c1
inactive: DU-145 prostate 83.9% | K-562 leukemia 21.6% | MALME-3M melanoma 37.6% | MDA-MB-231 breast 43.4% | RXF 393 renal 81.5% | SF-268 CNS 75.8% | SF-295 CNS 39.9% | SF-539 CNS 50.2% | UACC-257 melanoma 72.9% | M14 melanoma 33.2% | HCT-15 colon 44.4% | HT29 colon 35.6% | SNB-75 CNS 14.2% | U251 CNS 60.1% | PC-3 prostate 68.4% | SK-MEL-5 melanoma 31.2% | UACC-62 melanoma 37.7% | SK-MEL-28 melanoma 62.3%
